Data on three molecules can be found in PubChem BioAssay (NCATS).

Assay [1] deals with Lysosomal acid glucosylceramidase (Homo sapiens) (UniProt P04062). Put plainly: Glucocerebrosidase-p2 (AID 348; in the data active = potency below about 10 µM; note: potency is the fitted concentration of half-maximal effect). The following applies: purified GBA, blue fluorogenic substrate, 40 min. The gist of the method:
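Compounds titrated from 0.6 nM upwards against 0.2 nM enzyme in pH 5.9 citric acid/KH2PO4, taurocholate, tween-20; blue fluorogenic substrate 80 uM, 40 min room temperature, stopped and read Ex 365/Em 440 for AC50.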

A short description of assay [2]: AP1 Signaling Pathway (AID 357; active = well fitted curve in either direction with a large enough effect, not every such curve was filed as active;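 note: ME-180 reporter cells stimulated with EGF at its EC50 level; % is set by controls: 0 for no effect and ±100 for the full control effect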). The following applies: ME-180 AP-1-bla reporter, EGF-induced, beta-lactamase ratio, 5 h; at 7.69 µM (top of the series) unless noted. The gist of the method: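 Modulation of EGF-driven AP-1 transcription was assessed with a beta-lactamase reporter in ME-180 cells. Compound and EC50 EGF were co-incubated 5 hours at 37 °C before 2.5-hour CCF4 loading at room temperature and dual-emission reading.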

Assay [3] has as its target Cytochrome P450 1A2 (Homo sapiens) (UniProt P05177). Put plainly: p450-cyp1a2 (AID 410; calls by dose curve; note: potency is the fitted concentration of half-maximal effect). The following applies: recombinant CYP1A2, luciferin-ME demethylation, luminescence; series mostly up to 57 µM. The gist of the method:
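20nM CYP1A2 with 100uM Luciferin-ME (at Km) in 100mM KPO4; compound preincubated 10 min, NADPH regeneration added, 60 min at room temperature. Luciferin quantified by luminescence after detection reagent; normalized to 57 uM furafylline.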

A short description of assay [4]: NFAT Signaling Pathway (AID 444; active = well fitted curve in either direction with a large enough effect, not every such curve was filed as active;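 note: carbachol stimulus at about its EC50 of 1 µM final; % is set by controls: 0 for no effect and ±100 for the full control effect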). The following applies: Jurkat NFAT-bla M1, carbachol, beta-lactamase ratio, 5 h; at 7.69 µM (top of the series) unless noted. The procedure, abridged:
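Jurkat cells with NFAT-driven β-lactamase reporter and co-expressed M1 receptor, stimulated with carbachol (final 1 uM, ~EC50), compound titration, 5 h at 37 °C. CCF4 loaded 1 h at RT; 460/530 nm ratio gave %activity and AC50.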

Assay [5] can be described thus: Stat Signaling Pathway (AID 446; active = well fitted curve in either direction with a large enough effect, not every such curve was filed as active;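 note: ME-180 cervical cancer cells given 40 pM IL-6 alongside compound; SIE-controlled beta-lactamase reporter measured as 460/530 nm FRET emission ratio; % is set by controls: 0 for no effect and ±100 for the full control effect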). To be noted: ME-180 (cervical carcinoma) SIE beta-lactamase reporter, IL-6 stimulated, 5 h; at 7.69 µM (top of the series) unless noted. The procedure, abridged: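 IL-6/STAT signaling read in ME-180 cells via an SIE beta-lactamase reporter. Stimulus was 40 pM IL-6 (its AC50) for 5 hrs, so both activation and inhibition register.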
The target in assay [6] is Glucocorticoid receptor (Homo sapiens) (UniProt P04150). Briefly: GR-GFP Redistribution (AID 450;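 active = compounds whose dose series gives a full or clear partial fitted curve of increased nuclear translocation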; note: potency is the fitted concentration of half-maximal effect). The following applies: U2OS GR-GFP nuclear translocation, laser cytometry, 2 h.
Sequence of Glucocorticoid receptor (Homo sapiens) (P04150 whole entry, looked up, the tested form may be a part): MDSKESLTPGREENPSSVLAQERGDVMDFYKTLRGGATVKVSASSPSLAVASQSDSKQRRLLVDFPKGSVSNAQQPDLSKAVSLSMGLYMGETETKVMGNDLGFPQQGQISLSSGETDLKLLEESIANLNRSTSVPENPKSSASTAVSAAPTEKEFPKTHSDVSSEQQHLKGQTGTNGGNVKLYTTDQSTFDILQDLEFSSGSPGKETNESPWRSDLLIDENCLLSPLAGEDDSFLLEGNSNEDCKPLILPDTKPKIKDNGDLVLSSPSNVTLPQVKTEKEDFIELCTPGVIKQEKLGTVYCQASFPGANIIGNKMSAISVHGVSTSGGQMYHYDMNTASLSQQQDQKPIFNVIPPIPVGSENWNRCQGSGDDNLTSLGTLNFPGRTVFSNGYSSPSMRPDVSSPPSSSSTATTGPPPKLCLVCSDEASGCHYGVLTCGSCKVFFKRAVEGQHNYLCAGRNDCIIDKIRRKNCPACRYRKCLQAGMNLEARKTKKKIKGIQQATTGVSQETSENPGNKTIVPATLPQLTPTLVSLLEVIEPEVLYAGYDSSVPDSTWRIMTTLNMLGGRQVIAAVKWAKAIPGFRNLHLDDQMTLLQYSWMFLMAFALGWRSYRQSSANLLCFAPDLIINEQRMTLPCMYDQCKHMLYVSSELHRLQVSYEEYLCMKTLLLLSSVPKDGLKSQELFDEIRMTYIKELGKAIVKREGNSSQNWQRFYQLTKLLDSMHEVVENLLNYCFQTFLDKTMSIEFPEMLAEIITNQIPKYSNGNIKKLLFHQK
For assay [7] the target is unchanged. Briefly: GR-EFC Redistribution (AID 451; calls by dose curve; note: potency is the fitted concentration of half-maximal effect). To be noted: CHO-K1 GR-EFC translocation, beta-gal luminescence, 2 h. The gist of the method: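 CHO-K1 cells expressing nuclear EA and GR-ED fragments of b-gal; compounds titrated up to 46 uM final, 2 h at 37 C. GR nuclear translocation read as complemented b-gal luminescence after 1 h RT detection.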
Assay [8] deals with Mitogen-activated protein kinase 10 (Mus musculus) (UniProt Q61831). Put plainly: JNK3 AlphaScreen Assay (AID 530; active = well fitted curve in either direction with a large enough effect, not every such curve was filed as active;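 note: kinase came from lysate of stimulated human HepG2 cells; signal reports phosphorylation of biotinylated GST-cJun 1-79 at Ser73 with 10 µM ATP; % is set by controls: 0 for no effect and ±100 for the full control effect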). The following applies: JNK3 lysate, c-Jun phosphorylation; series mostly up to 57.1 µM. The procedure, abridged:
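Pre-activated (IL-1β/TNFα) JNK3 in HepG2 lysates phosphorylates biotin-GST-cJun(1-79), 10 uM ATP; anti-phospho-cJun(Ser73) AlphaScreen read at room temperature, pH 7.6 Tris buffer. Compounds pre-incubated 15 min as titrations.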

Assay [9] deals with 3',5'-cyclic-AMP phosphodiesterase 4B (Homo sapiens) (UniProt Q07343). Briefly: qHTS Assay for Inhibitors of PDE-IV (AID 607; active = well fitted activation curve with a large enough effect in the main read-out, with a control signal flat, not every such curve was filed as active; note: % of control where 0% means no effect). The following applies: HEK293 ACTOne CNG channel cells, membrane potential fluorescence; series mostly up to 22.9 µM. The gist of the method: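 Live HEK293 cells with a modified cyclic nucleotide-gated (CNG) channel report intracellular cAMP via membrane-potential dye fluorescence (ex 535/em 590 nm). Endogenous PDE-IV was targeted. Compounds were tested at up to 22.9 uM final; RO 20-1724 100 uM served as control.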
Sequence of 3',5'-cyclic-AMP phosphodiesterase 4B (Homo sapiens) (Q07343 whole entry, looked up): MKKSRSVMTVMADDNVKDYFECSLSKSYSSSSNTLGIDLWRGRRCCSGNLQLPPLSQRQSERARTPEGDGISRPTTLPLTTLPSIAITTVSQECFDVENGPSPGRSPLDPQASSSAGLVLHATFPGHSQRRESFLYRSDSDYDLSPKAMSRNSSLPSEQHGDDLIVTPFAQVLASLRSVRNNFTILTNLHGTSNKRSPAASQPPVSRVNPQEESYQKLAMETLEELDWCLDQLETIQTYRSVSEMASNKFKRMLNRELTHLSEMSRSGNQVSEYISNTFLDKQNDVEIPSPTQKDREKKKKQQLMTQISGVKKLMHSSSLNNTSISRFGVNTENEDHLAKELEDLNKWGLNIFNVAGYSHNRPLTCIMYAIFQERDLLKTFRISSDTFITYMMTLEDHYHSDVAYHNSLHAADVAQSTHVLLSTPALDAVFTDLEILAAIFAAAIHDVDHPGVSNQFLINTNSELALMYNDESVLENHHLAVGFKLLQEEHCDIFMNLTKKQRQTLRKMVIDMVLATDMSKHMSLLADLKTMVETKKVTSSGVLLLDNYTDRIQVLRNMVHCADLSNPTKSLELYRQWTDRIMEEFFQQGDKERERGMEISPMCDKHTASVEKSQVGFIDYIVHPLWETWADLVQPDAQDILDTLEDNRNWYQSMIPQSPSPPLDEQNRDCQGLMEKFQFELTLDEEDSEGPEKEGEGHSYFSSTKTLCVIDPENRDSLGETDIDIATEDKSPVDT

The target of assay [10] is Cytochrome P450 3A4 (Homo sapiens) (UniProt P08684). Briefly: qHTS Assay for Inhibitors and Substrates of Cytochrome P450 3A4 (AID 884). Note: potency is the fitted concentration of half-maximal effect; nearly all actives have a fitted effect of over 50% in size. To be noted: recombinant CYP3A4, Luciferin-PPXE luminescence; series mostly up to 57.1 µM. The gist of the method: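 20 nM human CYP3A4 with 25 uM Luciferin-PPXE (at KM) in 200 mM KPO4, preincubated 10 min with compound; NADPH regeneration started a 60 min RT reaction. Luciferin detected by luminescence, normalized to 57 uM ketoconazole as full inhibition.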
Sequence of Cytochrome P450 3A4 (Homo sapiens) (P08684 whole entry, looked up): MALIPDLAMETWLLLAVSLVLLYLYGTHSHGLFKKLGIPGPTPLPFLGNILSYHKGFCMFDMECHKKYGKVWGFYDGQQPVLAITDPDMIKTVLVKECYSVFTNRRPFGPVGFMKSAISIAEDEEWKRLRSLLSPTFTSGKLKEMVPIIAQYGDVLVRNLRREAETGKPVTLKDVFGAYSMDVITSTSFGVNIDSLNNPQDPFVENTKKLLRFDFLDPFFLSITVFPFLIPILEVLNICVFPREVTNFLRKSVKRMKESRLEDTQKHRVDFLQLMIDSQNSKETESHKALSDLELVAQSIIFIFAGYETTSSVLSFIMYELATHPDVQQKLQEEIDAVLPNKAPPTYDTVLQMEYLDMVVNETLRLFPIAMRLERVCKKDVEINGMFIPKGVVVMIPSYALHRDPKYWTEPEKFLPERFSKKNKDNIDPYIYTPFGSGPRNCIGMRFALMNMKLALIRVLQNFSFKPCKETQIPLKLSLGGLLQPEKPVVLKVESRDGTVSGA
(In general: qHTS replaces the single test concentration by a dilution series.)

Assay [11] shares this target. Put plainly: qHTS Assay for Activators of Cytochrome P450 3A4 (AID 885). Note: nearly all actives have a fitted effect of over 65% in size. The following applies: recombinant CYP3A4, Luciferin-PPXE luminescence, 60 min; series mostly up to 57.1 µM. The gist of the method:
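Quantitative HTS format: compounds preincubated with 20nM human CYP3A4 and Luciferin-PPXE substrate at KM, reaction started by NADPH regeneration, stopped after 60 min, luciferase luminescence read 20 min later.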

Assay [12] deals with Cytochrome P450 2C19 (Homo sapiens) (UniProt P33261). Put plainly: qHTS Assay for Inhibitors and Substrates of Cytochrome P450 2C19 (AID 899). Note: potency is the fitted concentration of half-maximal effect; nearly all actives have a fitted effect of over 60% in size. To be noted: recombinant CYP2C19, luciferin-H EGE luminescence; series mostly up to 57.1 µM. The gist of the method: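 5 nM human CYP2C19 with 10uM Luciferin-H EGE (at KM) in 50mM KPO4, compound preincubated 10 min at 37C, then NADPH regeneration for 60 min at 37C. Luciferin read by luminescence after detection reagent; normalized to 57uM ketoconazole as full inhibition.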
Sequence of Cytochrome P450 2C19 (Homo sapiens) (P33261 whole entry, looked up): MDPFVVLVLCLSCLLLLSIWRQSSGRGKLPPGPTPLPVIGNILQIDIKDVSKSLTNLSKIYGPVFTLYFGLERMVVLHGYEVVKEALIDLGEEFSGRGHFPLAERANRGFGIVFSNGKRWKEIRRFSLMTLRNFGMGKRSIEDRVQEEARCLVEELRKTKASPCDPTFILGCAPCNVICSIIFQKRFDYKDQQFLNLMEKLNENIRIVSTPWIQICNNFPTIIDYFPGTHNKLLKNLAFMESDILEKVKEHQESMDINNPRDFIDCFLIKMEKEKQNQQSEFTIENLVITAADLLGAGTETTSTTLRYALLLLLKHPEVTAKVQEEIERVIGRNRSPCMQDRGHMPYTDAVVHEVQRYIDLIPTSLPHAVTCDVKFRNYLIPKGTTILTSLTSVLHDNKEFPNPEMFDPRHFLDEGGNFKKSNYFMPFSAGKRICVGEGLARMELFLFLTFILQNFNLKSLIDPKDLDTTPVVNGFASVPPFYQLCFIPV

Assay [13] is described as follows: Confirmation and Secondary Assay for Modulators of Hemoglobin Beta Chain Splicing at IVS2 654 locus (AID 910).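 Note: HeLa cells stably carrying EGFP split by mutant beta-globin IVS2-654 intron; % of control where 0% means no effect.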 The following applies: HeLa EGFP-654 splicing reporter, GFP fluorescence, 48 h; series mostly up to 38.3 µM. The procedure, abridged: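 HeLa cells stably expressing EGFP interrupted by β-globin IVS2-654 intron, seeded overnight in Opti-MEM/2% FCS, then treated 2 days at 37 °C. Restored splicing read as total peak GFP intensity per well by laser scanning cytometry (488 nm excitation, 500–520 nm emission); 500 nM antisense PNA as control.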

Assay [14] in a line: Confirmation and Secondary Assay for Modulators of Hemoglobin Beta Chain Splicing at IVS2 705 locus (AID 930). Note: % of control where 0% means no effect. To be noted: HeLa EGFP-705 splicing reporter, GFP fluorescence, 48 h; series mostly up to 38.3 µM. The procedure, abridged: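 HeLa cells stably carrying EGFP interrupted by mutant beta-globin intron 2 (IVS2-705) treated 2 days at 37C with compound; 500 nM antisense PNA as control. Correct splicing read as total peak GFP intensity per well by laser-scanning cytometry.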

A short description of assay [15]: qHTS Assay for Lipid Storage Modulators (AID 1519; calls by dose curve). The following applies: Drosophila S3 cells, BODIPY lipid droplet/cell ratio, laser cytometry, cells loaded with oleic acid; for activity change, negative = inhibition: at 57.5 µM (top of the series). The gist of the method: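 Cells seeded at 5,000 per well were treated with compounds over a concentration series and loaded with oleic acid (400 uM, as added). Lipid droplet fluorescence (488 nm excitation, 500-530 nm channel) was read by laser-scanning cytometry and normalized to 20 uM Triacsin C.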

The target of assay [16] is Ubiquitin carboxyl-terminal hydrolase 1 (Homo sapiens) (UniProt O94782). Put plainly: Inhibitors of USP1/UAF1: Pilot qHTS (AID 504865).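 Note: rhodamine fluorescence freed from ubiquitin-rhodamine substrate followed over time; top concentration of the series differs between compounds; % is set by controls: 0 for no effect and ±100 for the full control effect; nearly all actives have a fitted effect of over 35% in size.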 The following applies: purified USP1/UAF1, Ub-rhodamine cleavage fluorescence; series mostly up to 54.9 µM. The gist of the method:
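USP1/UAF1 complex (1nM) preincubated with compound 15 min at room temperature, then Ub-Rho substrate (150nM final) added. Fluorescence read kinetically at 480/540 nm, 6 reads every 60 seconds. Buffer: 50mM HEPES pH 7.8, 0.5mM EDTA, 0.1 mg/ml BSA, 1mM TCEP, 0.01% Tween-20.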

Assay [17] is described as follows: Primary qHTS for inhibitors of nuclear receptor binding SET domain protein 2 (NSD2) in an isogenic RCH-ACV NSD2 p.E1099K mutant (9B) (AID 1645876). Note: % is set by controls: 0 for no effect and ±100 for the full control effect; nearly all actives have a fitted effect of over 70% in size. To be noted: RCH-ACV NSD2 E1099K (9B) viability, CellTiter-Glo, 72 h; series mostly up to 44.9 µM.
A short description of assay [18]: Primary qHTS for inhibitors of nuclear receptor binding SET domain protein 2 (NSD2) in an RCH-ACV wild type WT cells (2C) (AID 1645877). Note: % is set by controls: 0 for no effect and ±100 for the full control effect; nearly all actives have a fitted effect of over 70% in size. The following applies: RCH-ACV (leukaemia line) NSD2 WT (2C) viability, CellTiter-Glo, 72 h; series mostly up to 44.9 µM.
Assay [19] deals with Glutathione peroxidase 1 (Homo sapiens) (UniProt P07203). Briefly: Primary qHTS Assay for Inhibitors of Recombinant Selenoprotein Glutathione Peroxidase 1 (GPX1) (AID 1845191). Note: nearly all actives have a fitted effect of over 65% in size. To be noted: recombinant GPX1, GR-coupled NADPH fluorescence, 15 min; series mostly up to 48.8 µM. The procedure, abridged: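 GR-coupled assay: compounds preincubated 30 min at room temperature with GPX1, then reaction started with CHP; final 10 nM GPX1, 1 mM GSH, 0.5 mM CHP, 0.5 mM NADPH, 100 nM GR, 0.01% BSA, pH 7.5 Tris buffer. NADPH fluorescence (340/450 nm) read at 0 and 15 min.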
Sequence of Glutathione peroxidase 1 (Homo sapiens) (P07203 whole entry, looked up): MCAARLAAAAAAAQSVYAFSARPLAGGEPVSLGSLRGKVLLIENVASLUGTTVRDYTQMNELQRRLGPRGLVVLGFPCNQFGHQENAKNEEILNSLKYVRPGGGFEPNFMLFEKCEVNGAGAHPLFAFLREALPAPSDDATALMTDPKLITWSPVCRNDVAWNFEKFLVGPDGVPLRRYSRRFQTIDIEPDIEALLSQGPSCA

Assay [20] has as its target Phospholipid hydroperoxide glutathione peroxidase GPX4 (Homo sapiens) (UniProt P36969). Briefly: Primary qHTS Assay for Inhibitors of Recombinant Selenoprotein Glutathione Peroxidase 4 (GPX4) (AID 1845192). Note: nearly all actives have a fitted effect of over 65% in size. The following applies: recombinant GPX4, GR-coupled NADPH fluorescence, 15 min; series mostly up to 50 µM. The gist of the method: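 GR-coupled assay: recombinant GPX4 preincubated 30 min with compound at room temperature; final 200 nM GPX4, 1 mM GSH, 0.5 mM cumene hydroperoxide, 0.5 mM NADPH, 100 nM GR, 0.01% BSA, pH 7.5 Tris. NADPH fluorescence (340/450 nm) read at 0 and 15 min.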

Assay [21] is described as follows: qHTS drug screen for cell cycle checkpoint inhibitors in PARPi-resistant BRCA-mutant ovarian cancer cell lines. (AID 1963452; calls by dose curve). The following applies: PEO1/OlaR viability, CellTiter-Glo luminescence, 96 h, stronger effect = lower value. The gist of the method:
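PEO1, PEO4 and PEO1/OlaR ovarian cancer cells, 600 per well, exposed 96 h at 37C to a dilution series. Viability read by CellTiter-Glo luminescence, normalized to DMSO and empty wells; activity summarized as Z-AUC.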

The mark [22] stands for this setting: measured here: cell count channel max response.
Setting [23] is: measured here: lipid channel max response.

Results filed as inconclusive are left out. The source made the active and inactive calls. Unless noted, calls come from the whole dose curve; as a rule, active = well fitted curve in the direction sought with a large enough effect; inconclusive = small, poorly fitted or top-dose-only effect, or another doubt; inactive = no such curve, though single readings can be large; an effect the other way counts as inactive or inconclusive.

Sequence of Lysosomal acid glucosylceramidase (Homo sapiens) (P04062 whole entry, looked up): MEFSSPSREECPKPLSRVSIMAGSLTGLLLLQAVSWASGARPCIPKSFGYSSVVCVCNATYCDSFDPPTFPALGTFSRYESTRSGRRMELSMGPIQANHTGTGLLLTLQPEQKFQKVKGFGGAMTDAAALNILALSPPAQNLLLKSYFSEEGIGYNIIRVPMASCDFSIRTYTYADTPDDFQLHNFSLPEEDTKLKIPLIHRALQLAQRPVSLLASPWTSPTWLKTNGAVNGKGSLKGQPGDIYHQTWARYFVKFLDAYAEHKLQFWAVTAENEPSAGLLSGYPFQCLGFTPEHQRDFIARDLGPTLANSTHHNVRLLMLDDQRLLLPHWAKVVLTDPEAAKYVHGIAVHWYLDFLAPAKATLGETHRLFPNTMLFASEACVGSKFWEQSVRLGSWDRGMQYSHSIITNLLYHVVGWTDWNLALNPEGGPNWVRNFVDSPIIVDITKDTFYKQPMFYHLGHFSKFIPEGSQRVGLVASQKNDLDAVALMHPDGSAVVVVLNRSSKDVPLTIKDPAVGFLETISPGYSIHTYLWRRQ
Sequence of Cytochrome P450 1A2 (Homo sapiens) (P05177 whole entry, looked up): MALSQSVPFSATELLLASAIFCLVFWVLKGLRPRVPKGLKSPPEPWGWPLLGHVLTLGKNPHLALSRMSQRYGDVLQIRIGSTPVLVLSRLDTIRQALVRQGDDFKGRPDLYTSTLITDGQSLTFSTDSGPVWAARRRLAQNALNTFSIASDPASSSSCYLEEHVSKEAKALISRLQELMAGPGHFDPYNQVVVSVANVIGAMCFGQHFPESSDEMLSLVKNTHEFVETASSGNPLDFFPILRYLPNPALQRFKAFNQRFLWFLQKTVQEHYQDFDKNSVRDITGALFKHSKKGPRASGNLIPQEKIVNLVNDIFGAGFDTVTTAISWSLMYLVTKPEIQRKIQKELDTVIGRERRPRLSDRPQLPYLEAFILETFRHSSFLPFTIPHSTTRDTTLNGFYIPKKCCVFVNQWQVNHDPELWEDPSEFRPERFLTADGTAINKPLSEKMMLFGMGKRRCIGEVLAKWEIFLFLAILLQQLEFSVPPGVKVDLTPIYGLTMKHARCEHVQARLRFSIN
Sequence of Ubiquitin carboxyl-terminal hydrolase 1 (Homo sapiens) (O94782 whole entry, looked up): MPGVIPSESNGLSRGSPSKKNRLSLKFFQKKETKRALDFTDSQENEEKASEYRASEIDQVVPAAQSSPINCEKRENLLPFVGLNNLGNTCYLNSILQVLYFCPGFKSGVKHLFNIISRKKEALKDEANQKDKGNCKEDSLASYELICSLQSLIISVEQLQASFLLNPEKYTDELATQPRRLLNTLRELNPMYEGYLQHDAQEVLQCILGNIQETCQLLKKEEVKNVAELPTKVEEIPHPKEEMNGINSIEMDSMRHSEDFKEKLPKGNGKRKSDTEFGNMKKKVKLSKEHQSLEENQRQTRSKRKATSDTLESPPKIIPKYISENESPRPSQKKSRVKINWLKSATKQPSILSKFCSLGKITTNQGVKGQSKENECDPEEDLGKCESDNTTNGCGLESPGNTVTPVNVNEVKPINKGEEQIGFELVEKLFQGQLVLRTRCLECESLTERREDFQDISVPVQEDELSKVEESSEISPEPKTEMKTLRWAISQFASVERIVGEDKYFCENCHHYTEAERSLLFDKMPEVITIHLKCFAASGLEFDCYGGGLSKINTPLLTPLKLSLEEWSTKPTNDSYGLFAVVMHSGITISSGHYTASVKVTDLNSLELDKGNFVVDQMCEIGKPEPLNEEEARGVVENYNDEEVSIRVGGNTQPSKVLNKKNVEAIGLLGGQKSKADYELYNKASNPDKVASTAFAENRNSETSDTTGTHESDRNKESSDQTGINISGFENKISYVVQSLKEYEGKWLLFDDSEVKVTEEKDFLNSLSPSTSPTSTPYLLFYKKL
Sequence of Phospholipid hydroperoxide glutathione peroxidase GPX4 (Homo sapiens) (P36969 whole entry, looked up): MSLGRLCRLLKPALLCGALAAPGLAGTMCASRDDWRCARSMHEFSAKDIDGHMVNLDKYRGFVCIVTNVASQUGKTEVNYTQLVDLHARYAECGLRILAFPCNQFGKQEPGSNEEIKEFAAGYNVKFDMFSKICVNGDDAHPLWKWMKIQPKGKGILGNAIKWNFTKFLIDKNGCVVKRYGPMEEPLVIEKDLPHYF

As for `c1cncc(CNc2ncncc2-c2ccc3c(c2)OCO3)c1`, the Potency is > 11.4 µM (inactive) in [1]; 0.398 µM (active) in assay [3]; > 46 µM (inactive) in [6]; > 46 µM (inactive) in [7]; 0.398 µM (active) in [10]; 0.199 µM (active) in [12]. Besides, the activity change, negative = inhibition was -3.33% (inactive) in assay [2], 6.22% (inactive) in [4] and 8.63% (inactive) in assay [15]. For the same molecule, in assay [5], the activity, negative = inhibition is 0.562% (inactive). In addition, the molecule was called inactive in assay [8], in assay [13] and in assay [14]. Further, the Potency result in assay [9], in assay [11] and in assay [16] was “inactive” throughout. In addition, the results for the max response in assay [15] (setting [22]) and in assay [15] (setting [23]) were 10.5% and 22.7%, respectively.

Turning to `COc1ccc(CNC(=O)c2cc(-c3cncc(Cl)c3)cnc2-c2ccccn2)nc1OC`, the Potency entry in [17], in assay [18], in [19] and in [20] was “inactive” each time. The Z-AUC in assay [21] was 0.765 (inactive); in assay [21] (measured here: PEO1 parental Z-AUC), 0.872; in assay [21] (measured here: PEO4 Z-AUC), 1.32.

With `CN(C)c1ccc(-c2ccc3ncnc(N4CCNCC4)c3c2)cc1`, the Potency in assay [1] is > 11.4 µM (inactive); in [3], 2.51 µM (active); in assay [6], > 46 µM (inactive); in assay [7], > 46 µM (inactive). Also, the activity change, negative = inhibition was 5.26% (inactive) in [2], -13.1% (inactive) in [4] and 7.34% (inactive) in assay [15]. Also, in assay [5], the activity, negative = inhibition is 5.8% (inactive). The outcome in [8], in [13] and in [14] was inactive. Also, the Potency entry in assay [9] and in assay [11] was “inactive” throughout. Moreover, the max response in assay [15] (setting [22]) is -3.08%; in [15] (setting [23]), 4.85%.
